Compound activity as filed in PubChem.
RGS7-Gao reg – human RGS7-Galphao interaction regulation; P09471; Multiplexed bead flow cytometry, RGS7-Galphao binding; actives lie on both sides; binding response (% of control), % at 10 µM; 220,000 tested, 0.35% active; AID 1439; in the data active = binding response below about 49% or above about 150%; inconclusive = no clear call, values can overlap the other calls; inactive = in between;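 also: fluorescent Galphao held in activated GDP-AlF4 state binding bead-coupled RGS7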
Target sequence (P09471 whole entry, looked up): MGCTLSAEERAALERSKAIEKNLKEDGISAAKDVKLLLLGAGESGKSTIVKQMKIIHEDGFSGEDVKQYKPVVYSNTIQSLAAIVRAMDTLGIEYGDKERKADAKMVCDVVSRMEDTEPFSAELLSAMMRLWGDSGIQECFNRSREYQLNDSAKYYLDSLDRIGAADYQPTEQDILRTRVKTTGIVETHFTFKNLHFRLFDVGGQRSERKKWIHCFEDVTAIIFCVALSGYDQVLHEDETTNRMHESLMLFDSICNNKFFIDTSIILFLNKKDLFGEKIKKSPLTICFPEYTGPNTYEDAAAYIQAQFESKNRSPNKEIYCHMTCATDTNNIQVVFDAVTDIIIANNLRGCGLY
Avidin fluor – compound fluoresces at 488/530 nm on avidin beads. compound fluorescence 488/530 nm, flow cytometry; stronger effect = higher value. fluorescence (KMESF) at 10 µM. 220,000 tested, 0.38% active. AID 1775; in the data active = fluorescence above about 47
GSH bead fluor – compound fluoresces at 488/530 nm on GSH beads; GSH beads flow cytometry, compound fluorescence 488/530 nm; stronger effect = higher value; fluorescence (KMESF) at 10 µM; 190,000 tested, 0.25% active; AID 1776; in the data active = fluorescence above about 89;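 also: glutathione beads carrying GST-tagged Bcl family fusion proteins plus one bare bead set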
RGS8-Gao – human RGS8-Galphao interaction regulation; response (percent of control binding), % at 10 µM; multiplexed bead flow cytometry, RGS8-Galphao binding; actives lie on both sides; AID 1423; P09471; 220,000 tested, 0.34% active; in the data active = response below about 60% or above about 140%; inactive = in between;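 also: Galphao activated as the GDP aluminium fluoride complex binding bead-coupled RGS8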
RGS16-Gao HTS – RGS16-Galphao interaction regulator (human); AID 1441; binding response (% of control), % at 10 µM; bead-based flow cytometry RGS16-Galphao binding, fluorescence; actives lie on both sides; 220,000 tested, 0.38% active; O15492+P09471;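 also: Galphao activated by GDP with aluminum fluoride before binding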
Target sequence (O15492 whole entry, looked up): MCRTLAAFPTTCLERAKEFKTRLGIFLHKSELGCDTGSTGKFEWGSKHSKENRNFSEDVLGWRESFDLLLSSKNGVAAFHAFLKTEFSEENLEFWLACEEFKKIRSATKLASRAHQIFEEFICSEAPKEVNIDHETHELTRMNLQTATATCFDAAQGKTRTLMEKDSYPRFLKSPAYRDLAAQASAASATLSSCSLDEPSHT
Target sequence (P09471 whole entry, looked up): as the sequence (P09471 whole entry, looked up) above
RGS4-Gao reg – modulates binding of RGS4 to human Galphao; P09471; Multiplexed bead flow cytometry; actives lie on both sides; binding response (% of control), % at 10 µM; 220,000 tested, 0.33% active; in the data active = binding response below about 49% or above about 150%; inactive = in between;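 also: fluorescent Galphao activated with aluminum fluoride binding bead-coupled RGS4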
RGS4-Gao HTS – regulators of human RGS4-Galphao interaction | multiplexed bead flow cytometry, RGS–Galpha-o binding | AID 1504 | RGS4–Galpha-o binding response, % at 10 µM | shares compounds with RGS16-Gao HTS | 1,600 tested, 99% active;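 also: fluorescently labeled Galpha-o bound to GDP with aluminium fluoride binding biotinylated RGS beads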
Avidin counter – interferes with biotinylated probe binding to avidin beads; inhibition, % at 10 µM; streptavidin beads, fluorescein-biotin binding, flow cytometry; 1,700 tested, under 10 active; shares compounds with RGS16-Gao HTS;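 active = inhibition above 50%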;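 also: median green fluorescence of gated singlet beads compared with DMSO control wells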
RGS8-Gao confirm – RGS8-Galphao interaction regulation, single point confirmation; shares compounds with RGS16-Gao HTS; bead-based flow cytometry RGS8-Galphao binding, fluorescence; actives lie on both sides; binding response (% of control), % at 10 µM; 1,700 tested, 3% active; in the data active = binding response below about 72% or above about 130%; inactive = in between;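 also: Galphao activated as GDP AlF4 complex before binding bead RGS8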
RGS7-Gao confirm – confirmation of regulators of human RGS7-Galphao interaction. shares compounds with RGS16-Gao HTS. bead-based flow cytometry RGS7-Galphao binding; actives lie on both sides. response (percent of control binding), % at 10 µM. 1,700 tested, 7.8% active; in the data active = response below about 75% or above about 130%; inactive = in between;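 also: fluorescent Galphao activated with GDP and aluminum fluoride binding bead-coupled RGS7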
RGS16-Gao conf – confirmation of regulators of human RGS16-Galphao interaction | shares compounds with RGS16-Gao HTS | AID 1838 | bead-based flow cytometry, RGS16-Galphao binding; actives lie on both sides | response (% of control binding), % at 10 µM | 1,700 tested, 4% active; in the data active = response below about 74% or above about 130%; inactive = in between;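 also: Galphao activated as the GDP aluminium fluoride complex binding bead-coupled RGS16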
RGS4-Gao single – RGS4-Galphao interaction regulation, single point confirmation. RGS4-Galphao binding, multiplexed bead flow cytometry; actives lie on both sides. binding response (% of control), % at 10 µM. 1,700 tested, 4% active. shares compounds with RGS16-Gao HTS; in the data active = binding response below about 74% or above about 130%; inactive = in between
RGS19-Gao single – RGS19-Galphao interaction regulation, single point confirmation; response (percent of control binding), % at 10 µM; 1,700 tested, 5% active; bead-based flow cytometry RGS19-Galphao binding; actives lie on both sides; shares compounds with RGS16-Gao HTS; in the data active = response below about 50% or above about 160%; inactive = in between
Numbers stand for hits; 0 = inactive; ? = inconclusive; - = no result given; [ ] = another dose, or the depositor's remark. Most compounds without a hit are left out; they make up all but 1.2% or so of the library. Unless noted, no rule for the calls is given here.

SMILES	RGS7-Gao reg	Avidin fluor	GSH bead fluor	RGS8-Gao	RGS16-Gao HTS	RGS4-Gao reg	RGS4-Gao HTS	Avidin counter	RGS8-Gao confirm	RGS7-Gao confirm	RGS16-Gao conf	RGS4-Gao single	RGS19-Gao single
COc1ccc(-c2cc(C(F)(F)F)nc(SCC(=O)NCc3cnn(C)c3C)n2)cc1OC	0	0	0	0	0	0	-	-	-	-	-	-	-
Cc1noc(C)c1C(=O)N1CCC(C(=O)c2ccc(F)cc2F)CC1	?	0	-	0	0	0	-	-	-	-	-	-	-
Clc1ccc(C2=CSC3=NCCN23)cc1Cl	-0.4	0	0	18	-14	-19	-	0	0	0	0	0	0
N/C(=N\OC(=O)c1ccco1)c1ccc(Cl)cc1	164[activator]	63	0	0	0	0	109	0	0	0	0	0	0
CNC(=O)COc1ccc(C=O)cc1OC	0	0	0	0	11.2	0	91.1	0	0	0	0	0	0
CCCN1C(=O)c2ccc(C(=O)Nc3cc(C)on3)cc2C1=O	0	0	0	0	0	0	-	-	-	-	-	-	-
CC(C)(O)C#Cc1ccc(C(=O)N2CCN(c3ccc(Cl)cc3)CC2)cc1	0	0	0	0	0	0	-	-	-	-	-	-	-
CC(CCOC1=NS(=O)(=O)c2ccccc21)NC(=O)C(=O)Nc1ccccc1 (configuration not stated)	?	0	-	0	0	23	-	0	131[activator]	556[activator]	286[activator]	466[activator]	211[activator]
CCOC(=S)NC(=O)c1sc2ccccc2c1Cl	0	0	0	0	0	0	-	-	-	-	-	-	-
Cc1cc(C)c(C(=O)OCCNC(=O)c2cccnc2)cc1C	184[activator]	215	0	0	0	0	122	0	0	0	0	0	0
Cc1[nH]n(-c2ccccc2)c(=S)c1C=Nc1ccc([N+](=O)[O-])cc1	0	0	0	0	9.8	0	86	-	-	-	-	-	-
N#C/C(=C\c1ccc(Cl)cc1)c1nc2ncccc2[nH]1	0	0	0	0	-40	0	89	-	-	-	-	-	-
Cc1ccc(-c2csc(=Nc3cccnc3)n2CCCn2ccnc2)cc1C	0	0	0	0	0	0	-	-	-	-	-	-	-
Cc1cc(NC(=O)c2ccccc2-c2ccccc2)ccc1Br	0	0	0	0	226.1[activator]	0	108.0	0	0	0	0	0	0
CCCn1c(NCc2c[nH]c3ccccc23)nc2ccccc21	0	0	0	143[activator]	0	0	104	0	0	0	0	0	0
Cc1cc(=O)oc2cc(OC(C)C(=O)N3CCOCC3)ccc12 (configuration not stated)	0	0	0	0	0	0	-	-	-	-	-	-	-
CC(C)CC(=O)/C(=C\c1ccc(Cl)cc1Cl)n1cncn1	0	0	0	42	0	48	-	0	0	0	0	0	0
Nn1c(SCC(=O)NCCCc2ccccc2)nnc1-c1cccnc1	?	0	-	0	0	0	-	-	-	-	-	-	-
COc1ccc2nc(/C=N/NC(=O)CCCCCNC(=O)OC(C)(C)C)ccc2c1	?	0	-	0	0	0	-	-	-	-	-	-	-
Cc1ccc(S(=O)(=O)N/N=C/c2cccc([N+](=O)[O-])c2)cc1	0	0	0	0	-8.2	0	83.3	0	0	0	0	0	0
COc1cc2[nH]c(=S)n(C3CCCC3)c(=O)c2cc1OC	0	0	0	0	182[activator]	0	99	0	0	0	0	0	0
O=C(CN(Cc1ccccc1)S(=O)(=O)c1ccccc1)N1CCOCC1	0	0	0	0	0	0	-	-	-	-	-	-	-
COc1ccc(CC(=O)OCC(=O)NCc2ccccc2Cl)cc1OC	161.5[activator]	0	0	159.0[activator]	175.8[activator]	160.3[activator]	-	0	0	0	0	0	0
Cc1ccc(NC(=O)Nc2cccs2)cc1	0	0	0	0	0	0	-	-	-	-	-	-	-
CCc1nccn1S(=O)(=O)c1cc(Br)ccc1OC	0	0	0	0	0	0	-	-	-	-	-	-	-
SMILES	RGS7-Gao reg	Avidin fluor	GSH bead fluor	RGS8-Gao	RGS16-Gao HTS	RGS4-Gao reg	RGS4-Gao HTS	Avidin counter	RGS8-Gao confirm	RGS7-Gao confirm	RGS16-Gao conf	RGS4-Gao single	RGS19-Gao single
CCOCC(=O)Nc1cc(C(=O)OC)cc(C(=O)OC)c1	0	0	0	0	203[activator]	0	110	0	0	0	0	0	0
CCCCNC1CCS(=O)(=O)C1 (configuration not stated)	-	-	0	-	-	-	-	0	0	0	0	0	0
CCOC(=O)CCC(=O)Nc1cccc([N+](=O)[O-])c1	0	0	0	0	0	0	-	-	-	-	-	-	-
COc1ccccc1-c1nnc2n1N=C(c1ccc(O)c(O)c1)CS2	47	0	0	59	0	0	56	0	0	0	0	0	0
COc1cnc(-c2ccccc2)nc1Oc1ccc(Cl)cc1C	0	0	0	0	0	0	-	-	-	-	-	-	-
O=C(c1ccc(=O)[nH]c1)N(Cc1cccs1)C1(C(=O)NC2CCCC2)CCCCC1	0	0	0	141[activator]	259[activator]	0	116	0	0	0	0	0	0
Cn1c(=O)c2c(nc(Br)n2Cc2nnc(N)s2)n(C)c1=O	?	0	-	0	0	0	-	-	-	-	-	-	-
CCOC(=O)c1ccccc1NC(=O)Cn1cnc2c(nnn2-c2ccc(C)cc2)c1=O	0	0	0	0	0	0	-	-	-	-	-	-	-
CC(C)(C)c1cc(C(=O)N/N=C/c2ccco2)n[nH]1	0	0	0	0	279[activator]	0	114	0	0	0	0	0	0
C/C(=N/O)c1ccc(Oc2cnccn2)cc1	?	0	0	0	0	0	-	-	-	-	-	-	-
NCC(c1ccccc1)(c1ccccc1)c1ccccc1	0	0	0	0	24	0	98	0	0	0	0	0	0
CNC(=O)CN(C)S(=O)(=O)c1ccc(OC)c(Cl)c1	19	0	0	16	17	25	-	0	0	0	0	0	0
